This passage reports AC50 and outcome results from PubChem BioAssay (EPA / NIEHS).

Assay [1] is described as follows: STM_H9_OrnithineISnorm_perc: Stemina devTOX quickPredict H9 human embryonic stem cell (hESC)-based Assay for Ornithine (ORN) Metabolite Biomarker, Normalized (AID 2283712; active means hit-call score of the fitted dose curve at least 0.9, where 1 is the maximum; inactive means score below 0.9;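 further: ornithine released into spent medium during last day measured by mass spectrometry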). Put shortly:
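Cells: undifferentiated H9 hESC. Dosing: 72 h, media replaced every 24 h. Sample: final 24-h conditioned media, 40% acetonitrile. Read: UPLC-HRMS ornithine area vs 13C standard, % DMSO control.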

The nature of assay [2]: STM_H9_CystineISnorm_perc: Stemina devTOX quickPredict H9 human embryonic stem cell (hESC)-based Assay for Cystine (CYSS) Metabolite Biomarker, Normalized (AID 2283713; active means hit-call score of the fitted dose curve at least 0.9, where 1 is the maximum; inactive means score below 0.9). An outline of the steps:
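Secreted cystine was measured by UPLC-HRMS in H9 hESC medium after 72h compound exposure with 24-hourly replenishment. Values are standard-normalized areas relative to 0.1% DMSO.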

The nature of assay [3]: STM_H9_OrnCyssISnorm_ratio: Stemina devTOX quickPredict H9 human embryonic stem cell (hESC)-based Assay for Ornithine (ORN):Cystine (CYSS) Ratio (AID 2283714). An outline of the steps:
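Undifferentiated H9 hESCs exposed 72 h, media and compound replaced every 24 h; final 24-h conditioned media deproteinized and analysed by UPLC-HRMS against C13 spike-ins. Value is the internal-standard-normalized ORN/CYSS ratio versus 0.1% DMSO.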

A short description of assay [4]: Tanguay_ZF_120hpf_ActivityScore_legacy: (Legacy) Oregon State University Tanguay Lab 120 Hour Post-fertilization zebrafish Assay Score for Activity (AID 2283742).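 On AC50: dechorionated Tropical 5D wild-type zebrafish embryos held singly per well; static exposure from 6 hpf until 120 hpf at 28 °C.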 An outline of the steps: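 Dechorionated Tropical 5D embryos, one per well from 6 hpf, statically exposed to 120 hpf at 28 °C in 0.64% DMSO. Mortality and malformations scored binary by brightfield microscopy; activity score combines 18 endpoints, fitted positively versus DMSO.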

Assay [5] can be described thus: CCTE_Padilla_ZF_144hpf_TERATOSCORE: (Legacy) CCTE's 144 Hour Post-fertilization zebrafish Assay Teratoscore, Padilla Lab (AID 2283679; active means hit-call score of the fitted dose curve at least 0.9, where 1 is the maximum; inactive means score below 0.9;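 on AC50: zebrafish embryos with chorions exposed by immersion from 6-8 hpf to 5 dpf with daily renewal; teratogenicity score from eye scoring of death hatching and malformations at 144 hpf; higher score means more developmental defects relative to DMSO baseline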). An outline of the steps:
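Larvae scored by eye at 144 hpf for death, hatching and malformations after a day in clean Hanks'. Before that, daily-renewed exposure at 80 uM (0.4% DMSO, 26C) from roughly 6-8 hpf through 5 dpf, 4 embryos per chemical.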

Assay [6] has as its target Luciferin 4-monooxygenase (Photinus pyralis) (UniProt P08659). Put plainly: CCTE_Simmons_QuantiLum_inhib_2: CCTE's Firefly Luciferase Inhibition Assay, Simmons Lab (AID 2283767).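 On AC50: potency for inhibitors that lower luciferase luminescence relative to DMSO.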 Put shortly:
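Counter-screen for nonspecific enzyme inhibition: purified firefly luciferase incubated 30 min at 37C with chemicals up to 87.5 uM final, then luminescence measured after luciferin/dATP injection; activity fitted against DMSO baseline.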

Assay [7] can be described thus: CEETOX_H295R_MTT_cell_viability: Viability Assessment in the CeeTox HT-H295R MTT Assay (AID 2283718; active means hit-call score of the fitted dose curve at least 0.9, where 1 is the maximum; inactive means score below 0.9;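 on AC50: curve fitted both ways so AC50 may mark viability loss or gain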). An outline of the steps: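 Human H295R adrenal cells, prestimulated 48 h with 10 uM forskolin, were exposed 48 h to chemicals in 0.1% DMSO. Viability was measured in the same wells by MTT (0.5 mg/ml, 4 h, 37 C), absorbance 570/650 nm, as percent of controls.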
The test system of assay [8] is Thyroperoxidase (TPO), gene 445522. Kind of assay: CCTE_Simmons_GUA_TPO: CCTE's Guaiacol Assay for Thyroperoxidase (TPO) Inhibition, Simmons Lab (AID 2283750). Put shortly: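 Porcine thyroid microsomes (25 ug) in 200mM potassium phosphate, preincubated 30 s at 37C with compound (8 concentrations, 5 nM–87.5 uM) and 35mM guaiacol; 1mM H2O2 starts reaction. Absorbance change at 450nm over first 80 s; loss of signal versus DMSO, three replicates.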

Inconclusive results are not listed. The source made the active and inactive calls. How the source made its calls, unless noted: active means hit-call score of the fitted dose curve at least 0.9, where 1 is the maximum; inconclusive means response in the unintended direction; inactive means score below 0.9.

Luciferin 4-monooxygenase (Photinus pyralis), sequence (P08659 whole entry, looked up): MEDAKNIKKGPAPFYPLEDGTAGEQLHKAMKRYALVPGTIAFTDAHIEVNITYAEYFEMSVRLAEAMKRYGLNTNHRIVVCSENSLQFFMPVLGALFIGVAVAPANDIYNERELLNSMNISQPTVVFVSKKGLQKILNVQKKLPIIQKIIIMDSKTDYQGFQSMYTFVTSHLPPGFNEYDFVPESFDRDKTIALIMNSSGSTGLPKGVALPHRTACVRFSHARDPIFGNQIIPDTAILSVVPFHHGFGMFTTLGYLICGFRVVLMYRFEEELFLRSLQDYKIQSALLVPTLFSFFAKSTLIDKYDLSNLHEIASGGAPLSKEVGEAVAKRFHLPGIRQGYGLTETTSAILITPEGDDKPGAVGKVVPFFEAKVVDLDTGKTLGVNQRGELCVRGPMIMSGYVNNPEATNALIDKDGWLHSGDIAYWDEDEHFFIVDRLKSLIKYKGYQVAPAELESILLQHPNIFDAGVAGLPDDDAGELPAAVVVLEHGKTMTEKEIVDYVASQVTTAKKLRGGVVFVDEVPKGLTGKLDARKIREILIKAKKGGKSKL

Turning to `O=C1CCC(N2C(=O)c3ccccc3C2=O)C(=O)N1` (stereo not drawn), the AC50 in assay [1] was 0.124 µM (active); in assay [3], 0.121 µM (active). Besides, the outcome in assay [2] and in assay [4] was inactive.
Consider `CCc1cc(SCc2sc(-c3ccc(C(F)(F)F)cc3)nc2CN2CCN(c3ccc(OC)cc3)CC2)ccc1OCC(=O)O`, for which the AC50 in assay [5] is 5.47 µM (active); in assay [4], 61.5 µM (active).
`NC(=O)NO`: the AC50 in assay [1] was 371 µM (active); in assay [2], 153 µM (active); in assay [3], 392 µM (active). The result in assay [4] and in assay [6] was inactive.
For the compound `O=C(OC[C@H]1O[C@@H](OC(=O)c2cc(O)c(O)c(OC(=O)c3cc(O)c(O)c(O)c3)c2)[C@H](OC(=O)c2cc(O)c(O)c(OC(=O)c3cc(O)c(O)c(O)c3)c2)[C@@H](OC(=O)c2cc(O)c(O)c(OC(=O)c3cc(O)c(O)c(O)c3)c2)[C@@H]1OC(=O)c1cc(O)c(O)c(OC(=O)c2cc(O)c(O)c(O)c2)c1)c1cc(O)c(O)c(OC(=O)c2cc(O)c(O)c(O)c2)c1`, the AC50 was 4.71 µM (active) in assay [5] and 21.6 µM (active) in assay [6]. Further, the call in assay [4] was inactive.
Regarding `Cn1c(=O)c2c(ncn2C)n(C)c1=O`, the outcome in assay [1] and in assay [4] was inactive. For the same compound, the AC50 in assay [2] was 181 µM (active).
Consider `O=c1[nH]c2ccc(S(=O)CCN3CCC(Cc4ccc(F)cc4)CC3)cc2o1` (stereo not drawn), for which the outcome in assay [1], in assay [7] and in assay [4] was inactive. Moreover, the AC50 in assay [2] is 3.91 µM (active); in assay [3], 5 µM (active).
With `CN(C)c1ccc(N=NS(=O)(=O)O)cc1`, the AC50 in assay [1] is 28.5 µM (active); in assay [2], 16.9 µM (active); in assay [3], 20.5 µM (active). The compound was classed as inactive in assay [4] and in assay [6].
As to `CC/C(=C\C(=N/O)C(N)=O)C(C)[N+](=O)[O-]` (stereo not drawn), the outcome in assay [5], in assay [4] and in assay [6] was inactive.
As to `CCCCC(CC)COC(=O)c1ccc(C(=O)OCC(CC)CCCC)cc1` (stereo not drawn), the compound was classed as inactive in assay [7] and in assay [4].
With `Cc1ccc(O)cc1`, the compound was classed as inactive in assay [7] and in assay [4].
Take `CCOC(=O)COc1ccc2c(c1)CC(NCC(O)c1cccc(Cl)c1)CC2` (stereo not drawn): the AC50 in assay [5] is 6.13 µM (active); in assay [4], 30 µM (active).
Consider `CC[C@H]1CC[C@H](NCc2cc3c(cc2OC)[C@H]2C[C@H]2C(=O)N3C)[C@H](c2ccccc2)N1`, for which the AC50 in assay [1] is 9.25 µM (active); in assay [2], 7.32 µM (active); in assay [3], 8.66 µM (active). Besides, the compound was called inactive in assay [7] and in assay [4].
As to `CCCCCCCCCCCCCCCO`, in assay [7], the AC50 is 66.7 nM (active). Also, the compound was classed as inactive in assay [4].
As to `Clc1nc(Cl)c(Cl)c(Cl)c1Cl`, the AC50 in assay [5] was 8.13 µM (active). Also, in assay [4], the compound was classed as inactive.
For `CNCc1ccc(NC(=O)c2c[nH]c3c2C(=O)CCC3)cc1`, the outcome in assay [1], in assay [2], in assay [3] and in assay [4] was inactive.
As to `Cn1cnc([N+](=O)[O-])c1Sc1ncnc2nc[nH]c12`, the AC50 is 3.25 µM (active) in assay [1], 3.49 µM (active) in assay [2] and 3.28 µM (active) in assay [3]. Besides, the result in assay [4] and in assay [6] was inactive.
On to `CCCN(C1CCN(C(=O)C2CCNCC2)CC1)[C@@H]1CCc2ccc(OC)cc2C1`, for which the compound was called inactive in assay [5], in assay [4] and in assay [6].
As for `CCCCC(CC)COC(=O)CCCCCCCCC(=O)OCC(CC)CCCC` (stereo not drawn), the call in assay [5] and in assay [4] was inactive.
Consider `O=C(CCCCCCCCc1cccnc1)N1CCC(C=C(c2ccccc2)c2ccccc2)CC1`, for which the AC50 in assay [5] is 14.2 µM (active). In addition, the compound was called inactive in assay [4] and in assay [6].
Consider `CCNc1ccccc1`, for which, in assay [8], the compound was classed as inactive.

As a reminder, the AC50 is the concentration giving half of the maximal activity seen.
